Rows were chosen to be rich in hits. Some 8.1% of all compounds tested hit in one or more screens of this group.
Gal4-VP16 FLuc – Gal4-VP16 reporter inhibition counter-screen | Drosophila S2 Gal4-VP16 UAS-luciferase, luminescence, 20 h | Potency, µM (doses to about 53.6 µM), usual class: inhibitors | 310,000 compounds, 3.5% hits;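 further: Gal4-VP16 expression switched on by copper sulfate through the metallothionein promoter; nearly all actives have a fitted effect of over 50% in size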
Epigenetic derep – derepresses silenced GFP reporter in murine cells. 280,000 compounds, 0.2% hits. Potency, µM (series often up to 53.9 µM), most hits filed as activators. AID 1865. murine LDR cells, GFP reporter derepression, 30 h; further: nearly all actives have a fitted effect of over 60% in size
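GFP-positive cell count by laser-scanning cytometry (objects 20–120 um) after 30 h, 37 C compound exposure of murine LDR cells; reporter is CMV-GFP integrated at a silenced locus, inducible by HDAC or DNMT inhibitors.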
PINK1 modulator – PINK1 expression modulation; PINK1 immunofluorescence, high-content cytometry, 24 h; Potency, µM (highest dose often 76.6 µM), most hits filed as activators; 410,000 compounds, 0.2% hits; active means well fitted activation curve with a large enough effect; inconclusive means small, poorly fitted or top-dose-only effect; cell line not stated here; further: nearly all actives have a fitted effect of over 65% in size
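Stable cell line treated 24 h with compounds at 5 concentrations (CCCP controls), then fixed and immunostained for PINK1 plus nuclear and cell stains; PINK1 immunofluorescence quantified by laser-scanning microplate cytometry.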
ClpP mod – qHTS Assay for Activators of ClpP | ATP-dependent Clp protease proteolytic subunit (Bacillus subtilis (strain 168)), P80244 | purified B. subtilis ClpP, FRET peptide cleavage, 20 min | Potency, µM (doses to about 57.5 µM) | 340,000 compounds, 1.9% hits | AID 651965, 2013; active means well fitted falling curve with a large enough effect; inconclusive means small, poorly fitted or top-dose-only effect; inactive means no such curve, though single readings can be large or run the other way; further: the source files actives as falling curves though it sought activators and does not explain the sign; nearly all actives have a fitted effect of over 65% in size
Target sequence (P80244 whole entry, looked up): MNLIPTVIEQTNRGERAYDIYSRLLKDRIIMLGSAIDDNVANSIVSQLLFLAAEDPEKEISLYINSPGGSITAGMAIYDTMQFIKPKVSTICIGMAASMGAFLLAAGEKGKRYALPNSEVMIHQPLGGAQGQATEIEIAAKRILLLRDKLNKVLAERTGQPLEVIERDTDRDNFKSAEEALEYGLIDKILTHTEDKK
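FRET quenching reversal measured ClpP activation: 10 microg/mL B. subtilis ClpP at pH 8 with the FRET-FV decapeptide, read at 430 nm after 320 nm excitation. The 20-min minus 0-min signal was scaled between DMSO/no-enzyme wells and ADEP (5.8 microM final).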
Sfp PPTase inh – blocks B. subtilis Sfp PPTase activity; Biochemical Sfp PPTase activity, qHTS; Potency, µM, usual class: inhibitors; 310,000 compounds, 3.5% hits;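 further: the enzyme is Sfp with the accession as filed and its product quenches rhodamine fluorescence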
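With Hepes-Na pH 7.6 buffer containing 10 mM MgCl2, Sfp (15 nM) modified BHQ-2-YbbR (12.5 uM) using rhodamine-CoA (5 uM). Two reads 30 minutes apart at 525/598 nm yielded each well's rate.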
RORg inh – ROR gamma (mouse) transcription inhibition; P51450; Drosophila S2 Gal4-RORgamma UAS-luciferase reporter, 20 h; Potency, µM (titrated, usually from 53.6 µM), actives largely listed as inhibitors; 310,000 compounds, 5.4% hits; AID 2551; further: nearly all actives have a fitted effect of over 60% in size
Target sequence (P51450 whole entry, looked up, the tested form may be a part): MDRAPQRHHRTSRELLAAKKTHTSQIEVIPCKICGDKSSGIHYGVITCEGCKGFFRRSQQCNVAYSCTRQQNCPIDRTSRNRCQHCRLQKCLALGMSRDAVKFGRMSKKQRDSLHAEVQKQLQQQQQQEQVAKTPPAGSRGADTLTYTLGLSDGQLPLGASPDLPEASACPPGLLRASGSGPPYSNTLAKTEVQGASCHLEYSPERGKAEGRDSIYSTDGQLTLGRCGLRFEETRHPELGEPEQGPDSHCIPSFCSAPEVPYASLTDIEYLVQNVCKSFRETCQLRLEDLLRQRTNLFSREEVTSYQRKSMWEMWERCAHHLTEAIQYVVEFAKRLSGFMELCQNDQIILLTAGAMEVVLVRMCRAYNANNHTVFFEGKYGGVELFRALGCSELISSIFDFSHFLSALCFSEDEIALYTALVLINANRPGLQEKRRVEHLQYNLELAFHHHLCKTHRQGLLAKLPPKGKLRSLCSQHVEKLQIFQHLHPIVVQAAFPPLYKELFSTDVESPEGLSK
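Drosophila S2 cells stably expressing Gal4-DBD/mouse RORγ fusion under metallothionein promoter plus UAS-luciferase; compound 1 h, then 700 uM CuSO4 induction for 20 h at ambient temperature; inhibition read as reduced luminescence.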
Numbers stand for hits; - = inactive; ? = inconclusive; . = no result shown; ! = a repeat was not active; [ ] = remark or other dose. Unless noted, the call rests on the fitted dose curve; in most records, active means well fitted curve in the direction sought with a large enough effect; inconclusive means small, poorly fitted or top-dose-only effect, or another doubt; inactive means no such curve, though single readings can be large; an effect the other way counts as inactive or inconclusive.

SMILES	Gal4-VP16 FLuc	Epigenetic derep	PINK1 modulator	ClpP mod	Sfp PPTase inh	RORg inh
CCc1nc2ccc(C(=O)NCc3ccc(C)o3)cc2nc1CC	-	.	-	-	-	-
O=c1c(-c2ccc(Cl)cc2)nc2cnc(N3CCNCC3)nc2n1CCc1ccccc1	-	.	-	.	45µM	-
Nc1ccc2c(c1)C(=O)c1ccccc1-2	.	.	-	.	.	.
CCOc1ccc(S(=O)(=O)Nc2ccc3c(c2)c(C(C)=O)c(C)n3S(=O)(=O)c2ccc(OCC)cc2)cc1	.	-	-	-	.	.
C=C1C(=O)O[C@H]2[C@H]1[C@@H](O)CC(=C)[C@@H]1CC(=O)[C@@H](C)[C@H]21	?	.	-	.	-	13µM
COc1ccc(C(C)(C)C)cc1NC(=S)NCCN1CCOCC1	-	-	-	-	17.8µM	-
C=C(C)COc1ccc(-c2[nH]ncc2Oc2ccccc2OC)c(O)c1	?	-	-	-	-	11µM
CC(=O)Nc1ccc(NC(=O)c2nc(S(=O)(=O)Cc3cccc(C)c3)ncc2Cl)cc1	5µM	.	-	.	-	6.3µM
COc1ccc(OC)c(NC(=O)Cn2cnc3c(cnn3-c3ccccc3)c2=O)c1	-	-	-	-	-	-
Cc1cn2c(=O)c(S(=O)(=O)Nc3ccc(OC(F)(F)F)cc3)c(C)nc2s1	.	-	-	-	.	.
C=CCN1C(=O)/C(=N/n2cnnc2)c2ccccc21	-	-	-	-	-	-
CN(C)CCN(Cc1cc2cc3c(cc2[nH]c1=O)OCO3)C(=S)NCC1CCCO1 (stereo not drawn)	-	-	-	.	-	-
O=[N+]([O-])c1ccc(N2CCN(c3ccc([N+](=O)[O-])cc3CO)CC2)c(CO)c1	6.31µM	.	-	-	-	?
CC(C)Cn1nnnc1S(=O)(=O)Cc1ccccc1	-	-	.	.	-	-
O=c1c2c([nH]c3ccccc13)CCCCCC2	-	-	-	-	-	-
CCOC(=O)/C(=C/C=C1\Sc2cc(OCC)c(OCC)cc2N1CC)C(C)=O	-	22µM	?	.	-	-
CCCNC(=O)Cn1c(=O)/c(=C\c2ccc(-c3ccc([N+](=O)[O-])cc3)o2)s/c1=C\C(=O)C(C)(C)C	-	0.199µM	?	-	-	-
Cc1cc(C)c(/C([O-])=C(/C(=S)Nc2ccc(SC(F)F)cc2)[n+]2ccccc2)cc1C	-	-	-	.	-	11µM
COCCCNC(=O)Nc1cc(C(=O)NCc2ccc(OC)cc2)ccc1N1CCCC1	.	-	-	-	.	.
O=S(=O)(c1ccccc1)c1nnn2c1nc(NC1CCCCC1)c1sccc12	.	-	-	-	.	.
NC(=O)Cn1cc(C(=O)c2cccs2)c2ccccc21	-	-	-	20µM	-	-
CCc1nnc(NC(=O)C2CCN(C(=O)c3ccco3)CC2)s1	-	.	-	.	-	-
C/C(CCC(C)C)=N\NC(=S)NCc1ccccc1	?	-	-	-	-	3.98µM
CC(=O)N1c2ccccc2CC1C(=O)N1CCN(c2cccc(C)c2C)CC1 (stereo not drawn)	.	-	-	-	.	.
Cc1sc(NC(=O)CN2CCOCC2)nc1-c1ccc2c(c1)CCN2S(=O)(=O)c1ccccc1	5.6µM	-	-	-	-	7.1µM
SMILES	Gal4-VP16 FLuc	Epigenetic derep	PINK1 modulator	ClpP mod	Sfp PPTase inh	RORg inh
CCOc1cc(S(=O)(=O)NCc2ccccc2)c(OCC)cc1-n1cnnn1	.	.	-	32µM	.	.
COc1ccc2c(Cl)c(C(=O)N/N=C/c3cccnc3)sc2c1	-	.	-	.	-	?
CCNc1nc2c(c(=O)n(C)c(=O)n2C)n1CCCc1ccccc1	11µM	.	-	.	-	?
CCOc1cc(-c2nnc(SCC(=O)Nc3ccc(F)c(F)c3)nc2-c2ccc(OC)c(OCC)c2)ccc1OC	.	15.8µM	-	-	.	.
COCC(=O)Nc1cc(C(=O)N2CCSCC2)cc2nc(-c3ccccc3)n(C)c12	.	.	-	.	.	.
CCO/C=C/C(O)(CNC(=O)c1ccc(C(C)(C)C)cc1)C(F)(F)F (stereo not drawn)	20µM	-	-	-	-	-
COc1ccc(-c2cc(OC(=O)c3ccccc3Cl)c3c(C)oc(C)c3c(=O)c2)cc1OC	.	-	-	-	.	.
CC1CCC(=NNC(=O)c2ccccc2-n2cccc2)CC1 (stereo not drawn)	.	.	-	.	.	.
Oc1ccc(C[C@@H]2CNC(=S)N2CCCCC2CCCCC2)cc1	?	-	-	-	-	8.9µM
CC(C)(C)C(=O)NC(=S)Nc1ccc(Cl)c(C(=O)O)c1	-	-	-	.	?	?
CN(C(=O)CSc1nc2ccccc2n1CCc1ccccc1)C1CCS(=O)(=O)C1 (stereo not drawn)	?	-	-	-	-	16µM
Nc1cccc2cccnc12	.	.	-	-	.	.
COc1ccc2c(c1)CC[C@@H]1[C@@H]2CC[C@]2(C)[C@@H](NCCCCCCN3C(=O)C=CC3=O)CC[C@@H]12	.	-	.	.	-	.
CCN(CC(=O)Nc1c(F)cccc1F)C(=O)c1ccc(C(F)(F)F)cc1	-	.	-	-	-	-
Cc1ccc2c(c1)c1nnc(SCC(=O)N3CCN(c4ccc(F)cc4)CC3)nc1n2CC(=O)O	-	-	-	-	70.8µM	-[10 µM]
O=C(NNC(=S)Nc1ccc(Cl)cc1Cl)c1ccc(N2CCOCC2)c([N+](=O)[O-])c1	?	-	?	-	-	11.2µM
Cc1cc2c(c(=O)n1Cc1cccnc1)C(Cc1ccccc1)C(C#N)=C(N)O2 (stereo not drawn)	14µM	-	-	?	-	?
CC(CNC(=O)c1csc2c1CCCCC2)c1ccccc1 (stereo not drawn)	.	-	-	-	.	.
COc1ccc(OCC(=O)N/N=C(\C)c2cc3ccccc3o2)cc1	-	-	-	-	-	-
CCOc1ccc(S(=O)(=O)N2CCN(CC)CC2)cc1NC(=O)c1ccccc1F	-	.	-	.	-	-
Cc1ccc(C2NC(=O)c3ccccc3N2)s1 (stereo not drawn)	-	-	?	28.2µM	-	?
C=CCn1c(NC(=O)c2ccc(C)cc2)nc2ccccc21	0.794µM	.	-	.	-	0.398µM
C/C=C/c1ccc(OCCCn2cncn2)c(OC)c1	-	-	-	-	?	-
COc1ccc(CNC(=O)CNC(C)c2ccc(F)cc2)cc1 (stereo not drawn)	-	.	-	-	-	-
Cc1ccc(NC(=O)c2ccccc2NS(=O)(=O)c2ccc(F)cc2)cc1S(=O)(=O)N1CCCCC1	10µM	-	11µM	32µM	-	?
CSc1cccc(NC(=O)C2CCN(S(=O)(=O)c3ccc4[nH]c(=O)ccc4c3)CC2)c1	.	-	-	-	.	.
O=C(Cn1cc(S(=O)(=O)Cc2ccccc2F)c2ccccc21)N1CCOCC1	-	.	-	-	-	-

From PubChem BioAssay
